Results from PubChem BioAssay (NCI).
This is part of a sample that, as a whole, favours compounds with a hit. Of some 83,000 tested, about 20% had one in any assay.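 Growth was measured after 48 h exposure to one concentration of compound in 96-well plates. Values under 10 count as active.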 Values without a mark were called inactive. Active and inactive are the calls of the source.

Columns and labels:
Experiment in all cases: NCI-60 one-dose screen, 48 h (100 = growth as untreated, 0 = no growth, -100 = all killed)
Conditions in all cases: 10 µM unless noted
[1] = tested on: SR leukemia
[2] = tested on: RPMI-8226 leukemia
[3] = tested on: OVCAR-8 ovarian
[4] = tested on: OVCAR-5 ovarian
[5] = tested on: OVCAR-4 ovarian
[6] = tested on: SK-OV-3 ovarian
[7] = tested on: IGROV1 ovarian
[8] = tested on: HS 578T breast
[9] = tested on: NCI/ADR-RES ovarian
[10] = tested on: OVCAR-3 ovarian

## CN(C)Cc1ccc(NC(=O)c2cncc(C#Cc3cnc(N)c4ncccc34)c2)cc1F
[1]
  growth: 2.94% (active)
[2]
  growth: 35.6%
[3]
  growth: -18% (active)
[4]
  growth: 123%
[5]
  growth: -71.3% (active)
[6]
  growth: 112%
[7]
  growth: 100%
[8]
  growth: 87.3%
[9]
  growth: 56.9%

## N#CC1=C(c2ccc(Cl)cc2)Nc2c(c(-c3ccc(Cl)cc3)nn2-c2ccccc2)C12C(=O)Nc1ccc(Cl)cc12 (centres undefined)
[1]
  growth: 14.1%
[2]
  growth: 27.9%
[3]
  growth: 49.2%
[4]
  growth: 71.6%
[5]
  growth: 41.8%
[6]
  growth: 86.5%
[10]
  growth: 55.3%
[8]
  growth: 57.1%
[9]
  growth: 52.8%

## N#CC1=C(N)Oc2c(sc3c(Br)cccc23)C1c1ccc(F)cc1 (centres undefined)
[1]
  growth: 5.83% (active)
[2]
  growth: 16.7%
[3]
  growth: 25.3%
[4]
  growth: 30.9%
[5]
  growth: 56.4%
[6]
  growth: 37.4%
[7]
  growth: 26.9%
[8]
  growth: 42%
[9]
  growth: 9.77% (active)

## O=C1/C(=C/c2cccs2)SC(=S)N1CCCN1CCOCC1
[1]
  growth: 92.5%
[2]
  growth: 97.9%
[3]
  growth: 96%
[4]
  growth: 105%
[5]
  growth: 89.1%
[6]
  growth: 99.4%
[10]
  growth: 113%
[8]
  growth: 98.7%

## COC(=O)c1cc(-c2ccc(S(C)(=O)=O)cc2)[nH]c1N/N=C/c1c(Cl)cccc1Cl
[1]
  growth: -12.3% (active)
[2]
  growth: -5.71% (active)
[3]
  growth: 29.7%
[4]
  growth: 42.6%
[5]
  growth: 59.6%
[6]
  growth: 29.2%
[10]
  growth: -33.6% (active)
[8]
  growth: -30.1% (active)
[9]
  growth: 3.91% (active)

## COC(=O)c1n[nH]c2ccc3nc(-c4cn[nH]c4C(F)(F)F)c4c(c3c12)CCCC4
[1]
  growth: 11.9%
[2]
  growth: 57.5%
[3]
  growth: 34.6%
[4]
  growth: 70.2%
[5]
  growth: 62.5%
[6]
  growth: 15.3%
[10]
  growth: 56.4%
[8]
  growth: 9.88% (active)
[9]
  growth: 83.7%

## COc1cc2c(c(OC)c1OC)CCC(c1cccc(C(=O)Nc3cccc(Br)c3)c1)O2 (centres undefined)
[1]
  growth: 35.6%
[2]
  growth: 50%
[3]
  growth: 81.1%
[4]
  growth: 81.3%
[5]
  growth: 55%
[6]
  growth: 78%
[7]
  growth: 81.8%
[8]
  growth: 66.7%
[9]
  growth: 79.6%

## CN1CCN(Cc2ccc(NC(=O)c3cncc(C#Cc4cnc(N)c5ccccc45)c3)cc2C(F)(F)F)CC1
[1]
  growth: 1.53% (active)
[2]
  growth: -42.8% (active)
[3]
  growth: -82.5% (active)
[4]
  growth: -83.7% (active)
[5]
  growth: -32.7% (active)
[6]
  growth: -78.5% (active)
[7]
  growth: -69.8% (active)
[8]
  growth: -41.5% (active)
[9]
  growth: -65.7% (active)

## Brc1ccc2[nH]cc(-c3nonc3-c3c[nH]c4ccccc34)c2c1
[1]
  growth: 28.1%
[2]
  growth: 48.7%
[3]
  growth: 47%
[4]
  growth: 48.9%
[5]
  growth: 46.1%
[6]
  growth: 60.5%
[10]
  growth: 45.4%
[8]
  growth: 52.8%
[9]
  growth: 42.6%

## O=[N+]([O-])/C(=C/C=C/c1ccccc1)c1ccccc1
[1]
  growth: 26.5%
[2]
  growth: 35.8%
[3]
  growth: 77.6%
[4]
  growth: 87.9%
[5]
  growth: 77.2%
[6]
  growth: 97.1%
[7]
  growth: -4.26% (active)
[8]
  growth: 56.8%
[9]
  growth: 78.3%

## N#Cc1cccc(F)c1
[1]
  growth: 98.1%
[2]
  growth: 113%
[3]
  growth: 109%
[4]
  growth: 83.1%
[5]
  growth: 118%
[6]
  growth: 111%
[7]
  growth: 106%
[8]
  growth: 107%
[9]
  growth: 104%

## Cc1cccnc1NC(=S)Nc1ncccc1C
[1]
  growth: 88.5%
[2]
  growth: 80.9%
[3]
  growth: 99.3%
[4]
  growth: 124%
[5]
  growth: 134%
[6]
  growth: -65.6% (active)
[7]
  growth: 103%
[8]
  growth: 111%
[9]
  growth: 117%

## COc1cccc(CNc2ncnc3c2ncn3C2OC(CO)C(O)C2O)c1O (centres undefined)
[1]
  growth: -9.69% (active)
[2]
  growth: -28.5% (active)
[3]
  growth: 6.83% (active)
[4]
  growth: 9.68% (active)
[5]
  growth: 11.3%
[6]
  growth: -61.5% (active)
[10]
  growth: -0.409% (active)
[8]
  growth: -27% (active)

## O=S(=O)(NCCCNc1nccc(-c2c(-c3ccc(F)c(O)c3)nc3occn23)n1)c1ccccc1
[1]
  growth: 70.2%
[2]
  growth: 78.2%
[3]
  growth: 94.8%
[4]
  growth: 121%
[5]
  growth: 104%
[6]
  growth: 79.4%
[10]
  growth: 97.9%
[8]
  growth: 87.3%
[9]
  growth: 118%

## Cn1cc(-c2csc(-c3c[nH]c4ccc(Br)cc34)n2)c2cnccc21
[1]
  growth: -30.9% (active)
[2]
  growth: -40.3% (active)
[3]
  growth: -60.5% (active)
[4]
  growth: -95.7% (active)
[5]
  growth: -84.8% (active)
[6]
  growth: -95.5% (active)
[10]
  growth: -91.9% (active)
[8]
  growth: -60.5% (active)
[9]
  growth: -69.2% (active)

## C#Cc1ccc(NC(=O)c2ccc(/C=C/C(=O)c3nccn3C)cc2)cc1
[1]
  growth: -18.8% (active)
[2]
  growth: -25.9% (active)
[3]
  growth: 5.61% (active)
[4]
  growth: -61.6% (active)
[5]
  growth: 9.83% (active)
[6]
  growth: 18.7%
[7]
  growth: -37.3% (active)
[8]
  growth: 33.1%
[9]
  growth: -7.85% (active)

## C=CCc1c2c(c(OC)c3ccoc13)C(=O)/C(=C/c1ccccc1OC)O2
[1]
  growth: 48%
[2]
  growth: 29.2%
[3]
  growth: 39.1%
[4]
  growth: 114%
[5]
  growth: 69.7%
[6]
  growth: 79.6%
[10]
  growth: 40.6%
[8]
  growth: 58.1%
[9]
  growth: 35.2%

## CCNc1nc(-c2ccc(Cl)c(OC)c2)c(-c2ccnc(NCCCNS(=O)(=O)c3ccc(Cl)cc3)n2)s1
[1]
  growth: 43.4%
[2]
  growth: 45.9%
[3]
  growth: 51%
[4]
  growth: 87.6%
[5]
  growth: 83%
[6]
  growth: 42.1%
[7]
  growth: 56.1%
[8]
  growth: 64.3%
[9]
  growth: 77.6%

## COc1ccc(Cc2cc(-c3ccccc3)nn(Cc3ccccc3)c2=O)cc1OC
[1]
  growth: 40.2%
[2]
  growth: 15.2%
[3]
  growth: 32.3%
[4]
  growth: 68.3%
[5]
  growth: 32.5%
[6]
  growth: 74.1%
[10]
  growth: 47.6%
[8]
  growth: 66.6%
[9]
  growth: 30.2%

## Cc1ccc2c3c(c(=O)[nH]c2c1)C1(C(C#N)=C(N)O3)c2cc(Br)ccc2-c2ccc(Br)cc21
[1]
  growth: 22.2%
[2]
  growth: 14.8%
[3]
  growth: 0.183% (active)
[4]
  growth: 18.3%
[5]
  growth: -50% (active)
[6]
  growth: 47.7%
[10]
  growth: -40.1% (active)
[8]
  growth: -5.5% (active)
[9]
  growth: 54.1%

## COC1C[C@H](O[C@@H]2C[C@H](O[C@@H]3C[C@H](O[C@@H]4C(=O)c5c(cc6cc(O[C@H]7C[C@@H](O[C@H]8C[C@@H](O)[C@H](O)C(C)O8)[C@H](O)C(C)O7)c(C)c(O)c6c5O)C[C@H]4C(OC)C(=O)[C@@H](O)[C@@H](C)O)OC(C)[C@H]3O)OC(C)[C@@H]2O)OC(C)[C@@H]1O (some centres undefined)
[1]
  growth: 10.2%
[2]
  growth: -1.8% (active)
[3]
  growth: 2.54% (active)
[4]
  growth: 14.2%
[5]
  growth: 12.1%
[6]
  growth: 16.6%
[10]
  growth: 3.14% (active)
[8]
  growth: 7.26% (active)
[9]
  growth: 82.4%

## O=C(CCc1nnc(Cn2cnc3nc[nH]c3c2=O)o1)c1nc2ncccc2[nH]1
[1]
  growth: 100%
[2]
  growth: 99.6%
[3]
  growth: 100%
[4]
  growth: 100%
[5]
  growth: 99.4%
[6]
  growth: 107%
[10]
  growth: 104%
[8]
  growth: 93.2%
[9]
  growth: 100%

## O=C(OCc1ccc2cccc(O)c2n1)N1CCN(C(=O)c2cc3cc(F)ccc3[nH]2)CC1
[1]
  growth: -9.28% (active)
[2]
  growth: -26.1% (active)
[3]
  growth: -40.6% (active)
[4]
  growth: -84.5% (active)
[5]
  growth: -71.8% (active)
[6]
  growth: 54.3%
[10]
  growth: -79.3% (active)
[8]
  growth: -21.2% (active)
[9]
  growth: -21.5% (active)

## COC(=O)CNC(=O)[C@H](Cc1ccccc1)NCc1ccncc1
[1]
  growth: 97%
[2]
  growth: 91%
[3]
  growth: 98.3%
[4]
  growth: 105%
[5]
  growth: 107%
[6]
  growth: 80.7%
[7]
  growth: 104%
[8]
  growth: 106%
[9]
  growth: 103%

## COc1ccc(C(=O)Nc2ncc(Cc3cccc(Cl)c3)s2)cc1OC
[1]
  growth: 17%
[2]
  growth: 21.3%
[3]
  growth: 35.6%
[4]
  growth: 49.3%
[5]
  growth: 60.2%
[6]
  growth: 34.9%
[7]
  growth: 40.2%
[8]
  growth: 30.9%
[9]
  growth: 20.9%

## Nc1ncnc2c1N=C(c1ccc(Cl)cc1)CC(c1ccc3c(c1)OCO3)N2 (centres undefined)
[1]
  growth: 77.3%
[2]
  growth: 60.3%
[3]
  growth: 91.7%
[4]
  growth: 85.6%
[5]
  growth: 98.6%
[6]
  growth: 21%
[10]
  growth: 85.5%
[8]
  growth: 93.8%
[9]
  growth: 98.2%

## CN[C@]12CC3(C=CC(=O)C=C3)O[C@@]1(Cc1ccc(OC)cc1)N(C)C(=O)N2
[1]
  growth: 8.34% (active)
[2]
  growth: -3.85% (active)
[3]
  growth: 15.6%
[4]
  growth: 18.3%
[5]
  growth: 32.2%
[6]
  growth: 85.7%
[10]
  growth: 11.2%
[8]
  growth: 96.8%
[9]
  growth: 55.6%

## OB(O)c1cccc(-c2nc3ccc4[nH]ncc4c3c3c2CCCC3)c1
[1]
  growth: 32.2%
[2]
  growth: 53%
[3]
  growth: 48.7%
[4]
  growth: 78.3%
[5]
  growth: 80.2%
[6]
  growth: 7.93% (active)
[10]
  growth: 73.9%
[8]
  growth: 0.588% (active)
